Potency and affinity values are given separately. Inconclusive results are not listed. The source made the active and inactive calls. Unless noted, the rule behind the calls is not given here.
What was measured:
[1] = cytotoxicity in PAX8-dependent RMG-1 cells, dose response, cell-based, cherry-pick (AID 687029;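 active = signal drop whose fitted half-maximal concentration is at most twice the top valid dose, in every test run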;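 note: cells exposed to compound for 96 hours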)
[2] = cytotoxicity in IOSE-T80 ovarian epithelial cells, dose response, selectivity assay for PAX8 inhibitor project, cell-based, cherry-pick (AID 687032;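 active = fitted half-maximal concentration for viability loss no higher than twice the top valid dose, in every repeat run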;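 note: cells exposed to compound for 96 h before reading; 0% = neutral control wells and -100% = 2 µM mitoxantrone kill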)
[3] = non-specific cell cytotoxicity, dose response, cytotoxicity control for PAX8 inhibitor project, plate reader, dry powder samples (AID 743021)
[4] = IGROV1 ovarian cancer cell cytotoxicity, dose response, PAX8 inhibitor project, plate reader, dry powder samples (AID 743043);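 note: more negative means fewer viable cells or more cytotoxicity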
[5] = IOSE-T80 ovarian epithelial cell cytotoxicity, dose response, cytotoxicity control for PAX8 inhibitor project, plate reader, dry powder samples (AID 743045);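 note: 0% = neutral control median and -100% = positive control median; more negative values mean more cell killing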
[6] = A2780 ovarian cancer cell cytotoxicity, dose response, cytotoxicity control, plate reader, dry powder samples (AID 743046);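 note: 0% = neutral control wells and -100% = cytotoxic reference compound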
[7] = NIH:OVCAR-3 ovarian cancer cell cytotoxicity, dose response, PAX8 inhibitor project, plate reader, dry powder samples (AID 743044); conditions: max activity: at 35 µM, hits give low values unless noted
[8] = cytotoxicity in OVCAR8 ovarian cancer cells, dose response, PAX8 project, cell-based, plate reader, dry powder samples (AID 743197)
[9] = A549 cell cytotoxicity, dose response, cytotoxicity control, plate reader, cherry-pick, antagonist series (AID 743412);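 note: 0% = neutral control wells and -100% = positive control wells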
[10] = HepG2 cell cytotoxicity, dose response, cytotoxicity control, plate reader, cherry-pick, antagonist series (AID 743416);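 note: 0% = neutral control wells and -100% = positive control wells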

Measured: max activity

Cc1ccc(C)c(CSC2=NCCN2C(=O)Cc2ccc([N+](=O)[O-])cc2)c1
inactive: [1] | [2] | [3]

CS(=O)(=O)Nc1ccc2c(c1)[C@@H]1C[C@@H](CC(=O)NCc3ccc(Oc4ccccc4)cc3)O[C@@H](CO)[C@@H]1O2
inactive: [1] | [2] | [3]

C=C1C(=O)[C@]23C[C@H]1CCC2[C@]1(C)CCC[C@@](C)(C(=O)O)C1C[C@@H]3O (some centres undefined)
inactive: [1] | [2] | [3]

O=C(NCCN1C(=O)S/C(=C\c2ccc(OC(F)F)cc2)C1=O)c1cnccn1
inactive: [1] | [2] | [3]

CCOC(=O)c1cnn(CCOC(=O)c2cccc(F)c2)c1NC(=O)c1cccc(F)c1
inactive: [1] | [2] | [3]

COc1cc(OC)c(NC2=CC(=O)C(=O)c3ccccc32)cc1Cl
inactive: [1] | [2] | [3]

COc1ccc(C(=O)NN(C)c2nc(C(F)(F)F)nc3ccccc23)cc1
inactive: [1] | [2] | [3]

Oc1c(I)cc(I)c2cccnc12
inactive: [1] | [2] | [3]

Oc1ccc(N=Nc2ccccc2C(F)(F)F)c2cccnc12
inactive: [1] | [2] | [3]

O=C(Nc1ccc([N+](=O)[O-])cc1)Nc1nc(-c2ccc(Cl)s2)cs1
inactive: [1] | [2] | [3]

C[C@H]1CN([C@@H](C)CO)S(=O)(=O)c2ccc(C#CC3CCCC3)cc2O[C@@H]1CN(C)Cc1cccnc1
inactive: [1] | [2] | [3] | [4] | [5] | [6]

C[C@H]1CCCCO[C@@H](CN(C)Cc2ccc(C(F)(F)F)cc2)[C@@H](C)CN([C@@H](C)CO)C(=O)c2cc(NC(=O)Nc3ccc(F)cc3)ccc2O1
inactive: [1] | [2] | [3] | [4] | [5] | [6]

O=C1/C(=C/c2cccc(Br)c2)SC(=S)N1CCC(=O)N(CCO)c1ccccc1
not listed: [8] | [9] | [10]
inactive: all other assays above

CCCN(C)C[C@H]1OCCCC[C@@H](C)Oc2ccc(NC(=O)Nc3ccc(C(F)(F)F)cc3)cc2C(=O)N([C@H](C)CO)C[C@H]1C
inactive: [1] | [2] | [3] | [4] | [7] 9.68% [at 1 µM, hits give low values] | [5] | [6] | [8]

C[C@@H]1CCCCO[C@H](CN(C)CC2CCCCC2)[C@H](C)CN([C@@H](C)CO)C(=O)c2cc(NS(=O)(=O)c3ccc(Cl)cc3)ccc2O1
inactive: [1] | [2] | [3] | [4] | [7] 13.1% [at 0.5 µM, hits give low values] | [5] | [6] | [8]

C[C@@H]1CCCCO[C@@H](CN(C)C(=O)Nc2ccc(C(F)(F)F)cc2)[C@H](C)CN([C@@H](C)CO)C(=O)c2cc(NC(=O)Nc3ccc(C(F)(F)F)cc3)ccc2O1
inactive: [1] | [2] | [3] | [4] | [7] -30.2% | [5] | [6] | [8]

CC(C)CC#Cc1ccc2c(c1)O[C@H](CN(C)Cc1ccc(F)cc1)[C@H](C)CN([C@H](C)CO)S2(=O)=O
inactive: [1] | [2] | [3] | [4] | [7] 38.6% [at 2.1 µM, hits give low values] | [5] | [6]

C[C@H]1CN([C@@H](C)CO)C(=O)Cc2cc(NC(=O)Nc3ccc4c(c3)OCO4)ccc2O[C@@H]1CN(C)Cc1ccc(-c2ccccc2)cc1
inactive: [1] | [2] | [3] | [4] | [7] -22.8% [at 16 µM, hits give low values] | [5] | [6] | [8]

C[C@@H]1CN([C@H](C)CO)C(=O)c2cc(NC(=O)Nc3ccc(C(F)(F)F)cc3)ccc2O[C@@H](C)CCCCO[C@H]1CN(C)S(=O)(=O)c1ccc(F)cc1
inactive: [1] | [2] | [3] | [4] | [7] -20.5% [at 8 µM, hits give low values] | [5] | [6] | [8]

C[C@@H]1CCCCO[C@H](CN(C)C(=O)Nc2ccc(F)cc2)[C@@H](C)CN([C@@H](C)CO)C(=O)c2cc(NS(=O)(=O)c3ccc(Cl)cc3)ccc2O1
inactive: [1] | [2] | [3] | [4] | [5] | [6]

O=C(C[C@H]1C[C@@H]2c3cc(NS(=O)(=O)c4ccc(F)cc4)ccc3O[C@@H]2[C@@H](CO)O1)NCc1ccc(Oc2ccccc2)cc1
inactive: [1] | [2] | [3] | [4] | [7] 26.4% | [5] | [6] | [8]

C[C@@H]1CCCCO[C@H](CN(C)Cc2ccc3c(c2)OCO3)[C@@H](C)CN([C@@H](C)CO)C(=O)c2cc(NC(=O)Nc3ccc(C(F)(F)F)cc3)ccc2O1
inactive: [1] | [2] | [3] | [4] | [7] -12% | [5] | [6]

C[C@H]1CN([C@@H](C)CO)S(=O)(=O)c2ccc(C#Cc3ccc(F)cc3)cc2O[C@H]1CN(C)C(=O)NC1CCCCC1
not listed: [7] | [9] | [10]
inactive: all other assays above

C[C@@H]1CCCCO[C@@H](CN(C)C(=O)Nc2ccc(F)cc2)[C@H](C)CN([C@@H](C)CO)C(=O)c2cc(NC(=O)Nc3ccc(C(F)(F)F)cc3)ccc2O1
inactive: [1] | [2] | [3] | [4] | [7] -4.11% | [5] | [6] | [8]

C[C@H](CO)N1C[C@H](C)[C@H](CN(C)Cc2ccc(C(F)(F)F)cc2)OCCCC[C@H](C)Oc2ccc(NC(=O)CCC(F)(F)F)cc2C1=O
inactive: [1] | [2] | [3] | [4] | [5] | [6]

C[C@@H]1CCCCO[C@H](CN(C)Cc2ccc(Cl)c(Cl)c2)[C@@H](C)CN([C@@H](C)CO)C(=O)c2cc(NC(=O)Nc3ccc(C(F)(F)F)cc3)ccc2O1
inactive: [1] | [2] | [3] | [4] | [5] | [6]

C[C@@H]1CN([C@H](C)CO)C(=O)c2cc(NS(=O)(=O)c3ccc(Cl)cc3)ccc2O[C@@H](C)CCCCO[C@H]1CN(C)Cc1ccc(Cl)c(Cl)c1
not listed: [7] | [9] | [10]
inactive: all other assays above

C[C@H]1CCCCO[C@H](CN(C)C(=O)Nc2ccc(C(F)(F)F)cc2)[C@@H](C)CN([C@@H](C)CO)C(=O)c2cc(NS(=O)(=O)c3ccc(F)cc3)ccc2O1
inactive: [1] | [2] | [3] | [4] | [7] 19.1% [at 4.2 µM, hits give low values] | [5] | [6]

C[C@@H]1CN([C@@H](C)CO)C(=O)c2cc(NC(=O)Nc3ccc(F)cc3)ccc2O[C@@H](C)CCCCO[C@@H]1CN(C)Cc1ccc(C(F)(F)F)cc1
inactive: [1] | [2] | [3] | [4] | [5]

C[C@@H]1CCCCO[C@H](CN(C)C(=O)Nc2ccc(C(F)(F)F)cc2)[C@@H](C)CN([C@@H](C)CO)C(=O)c2cc(NS(=O)(=O)c3ccc(F)cc3)ccc2O1
inactive: [1] | [2] | [3] | [4] | [7] 19.5% [at 4.2 µM, hits give low values] | [5] | [6]

C[C@@H]1CCCCO[C@H](CN(C)Cc2ccc(Cl)c(Cl)c2)[C@H](C)CN([C@@H](C)CO)C(=O)c2cc(NC(=O)Nc3ccc(C(F)(F)F)cc3)ccc2O1
inactive: [1] | [2] | [3] | [4] | [5] | [6]

C[C@@H]1CN([C@@H](C)CO)C(=O)Cc2cc(NC(=O)NC3CCCCC3)ccc2O[C@H]1CN(C)Cc1ccc(-c2ccccc2)cc1
inactive: [1] | [2] | [3] | [4] | [5]

C[C@H](CO)N1C[C@H](C)[C@@H](CN(C)C(=O)Nc2cccc3ccccc23)OCCCC[C@H](C)Oc2ccc(NC(=O)c3ccncc3)cc2C1=O
inactive: [1] | [2] | [3] | [4] | [7] -25.1% | [5] | [6] | [8]

Cc1ccccc1OCC(=O)Nc1cccc(C(=O)O)c1
not listed: [8]
inactive: all other assays above

O=C(Nc1ccc(C(F)(F)F)cc1)Nc1ccc2c(c1)[C@H]1C[C@@H](CC(=O)N3CCc4ccccc4C3)O[C@H](CO)[C@H]1O2
inactive: [1] | [2] | [3] | [4] | [5] | [6]

C[C@@H]1CCCCO[C@H](CN(C)C(=O)Nc2ccc(C(F)(F)F)cc2)[C@@H](C)CN([C@@H](C)CO)C(=O)c2cc(NS(=O)(=O)c3ccccc3)ccc2O1
inactive: [1] | [2] | [3] | [4] | [7] 27.6% [at 0.26 µM, hits give low values] | [5] | [6] | [8]

C[C@@H]1CN([C@H](C)CO)S(=O)(=O)c2ccc(C#Cc3ccncc3)cc2O[C@H]1CN(C)C(=O)C1CCCCC1
not listed: [7] | [9] | [10]
inactive: all other assays above
